Measured values: the supplement of paper PMC3334620
In all, about 33,000 sequences were measured (“E-score (-0.5 to 0.5)”: median about -0.0014, highest 2% from about 0.25 on). The list comes from a sample in which the highest values are over-represented; it also holds similar and randomly drawn sequences.

biological target: T1, Cad1 (UniProt P24813); experiment: PBM E-score (8-mer binding enrichment) (E-score (-0.5 to 0.5)); higher = stronger / more preferred TF binding; conditions: protein concentration: 100 nM; construct: GST-full length
T1 sequence: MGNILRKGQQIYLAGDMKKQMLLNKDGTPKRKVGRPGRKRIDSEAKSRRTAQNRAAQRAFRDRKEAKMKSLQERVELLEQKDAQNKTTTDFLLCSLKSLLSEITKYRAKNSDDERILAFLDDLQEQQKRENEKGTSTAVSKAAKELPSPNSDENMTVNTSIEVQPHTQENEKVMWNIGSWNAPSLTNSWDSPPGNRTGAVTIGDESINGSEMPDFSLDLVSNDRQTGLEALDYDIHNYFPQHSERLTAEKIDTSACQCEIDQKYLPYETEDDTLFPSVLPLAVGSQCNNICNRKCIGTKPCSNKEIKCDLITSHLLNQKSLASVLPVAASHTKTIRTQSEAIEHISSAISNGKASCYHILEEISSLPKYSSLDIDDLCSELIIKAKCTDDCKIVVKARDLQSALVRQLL
Method in brief: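 Detection of bound protein used fluorescent anti-GST, with scans normalised by masliner. The proteins were GST-tagged yeast transcription factors applied at about 100-200 nM to universal all-10-mer Agilent arrays made double-stranded by primer extension. Each ungapped eight-base word, pooled with its reverse complement, was scored with an E-score from the Universal PBM Analysis Suite.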

Sequence	PBM E-score
AGTACGCG	0.26
AGGAATTG	0.0938
ACAAATCA	0.279
AGCATATC	0.025
GTACTCAC	0.158
CTAATAAA	0.0515
GAACTTAA	0.116
ACTTACAA	0.278
ATGGTCCC	-0.189
ATAATCAG	0.225
CATTGAGA	-0.109
ACGCACCC	-0.147
ACTTTCTA	-0.028
CTCGGCAG	0.136
TATACTAA	0.107
CAACGCGG	0.0152
ACAACCAC	0.056
AGCGATCG	0.216
CATGCGCA	0.116
AGTCTCAT	-0.0485
CAGTTACA	-0.00475
GGAACCGA	0.0676
CCCGGAAA	0.134
TATAATAA	0.278
CATTGTAC	0.0995

Sequence	PBM E-score
ATATTGTA	0.0624
CGACTTAA	0.0481
CCAGACAA	0.0234
ACTCCGTA	-0.228
AGTGTCTG	0.15
ACGAAAAT	0.189
ACCTCCGC	-0.116
AACTTGAG	-0.154
CATATTTA	0.232
CTGTTCGA	-0.08
AACGTAAA	0.0278
TGTATACA	0.272
AAGACAAG	0.0865
CTGGACGC	0.069
AATTTTTC	0.145
GCTAATAC	0.152
ACTTATCT	0.0827
CATCCTCG	0.0642
AGGGTTAG	-0.153
CAACGAAA	0.162
CAATTCCA	-0.0425
ACATTCCG	0.05
TAACACTA	0.265
ATCAAGCC	-0.0325
GCCTCAGC	-0.0857

Sequence	PBM E-score
AGCGCGGC	0.0398
ATTACGAG	0.0536
AGACGTCA	-0.096
CGCTACTA	0.276
AATATTAC	0.347
AGTATATA	0.285
GTAAGGAC	-0.19
GAATTATA	0.19
ATCAGCAG	0.191
CCAAATCA	-0.041
ATTCGGGG	0.0825
GCTCGGTA	-0.203
AAAGTCGC	0.124
CAAAAGCG	0.0683
ATAAGATC	0.0938
ACTCGTAA	0.292
AGTACGCC	-0.293
CCATAGTC	-0.0534
CCAGAAGC	-0.248
ATCTGGTG	0.0268
ACACGAAG	0.0492
GGTCTCAA	-0.0801
CCCGCGTC	0.0369
CTGTAATA	0.143
CAGACCCA	-0.175

Sequence	PBM E-score
ACACGCGG	0.0311
GGAGATCA	-0.0337
ATGTCAGA	-0.0566
AATTACAT	0.354
CCATTCTC	-0.114
ATCCAGGG	-0.173
CGCGCTAG	0.238
TTGACAAA	0.294
ATGAGTAG	0.0743
CACAGCGA	0.133
ATGCCCGA	-0.0531
ACCGCGAG	-0.00282
ATCAGCAA	0.122
TACGCTCA	-0.0567
ATGTAATG	0.281
TAATATTA	0.424
GCGGGATA	0.0173
CGCATAGA	0.0454
AGTCAAGA	0.121
CCCGCGGG	0.0407
GATCCTAC	0.00192
GACTAAAA	0.114
AGCAATCC	-0.214
CTGTCAGC	0.118
GAAGCCAA	-0.183

Sequence	PBM E-score
ACGCTAGC	-0.0932
ACAGCTGG	0.0155
AGTACGAA	0.22
GCAAGAAC	0.0479
AACACAGC	0.281
CAACTCGA	0.175
CAATATTA	0.187
CCGCTGTC	0.00182
GGAAGCGA	-0.0787
TCAGCACA	0.172
TCCGCTCA	-0.195
GTTAGTTA	0.155
ATCAGAGA	-0.0164
ATTCAATG	0.114
ACATAACC	-0.0477
TTAAACAA	-0.157
GTATCTTA	0.287
GCCTTATA	-0.0929
CGAGCGAG	0.258
TCGGAACA	0.268
ACGTAATC	0.286
CCAGAGCA	-0.00085
ATAGCTAA	0.0748
GAACCGAC	0.105
AAAGCGCA	-0.0636

Sequence	PBM E-score
GACTAAGC	0.228
AGGCCGAA	-0.0603
ACGCATGC	0.283
AGATCAGG	-0.128
CAACATAG	-0.073
ATGTAACA	0.168
CGAGCTTC	0.258
ATACCATG	-0.0699
CTTATTTA	-0.00667
AGTAATAG	0.16
AATTCGTC	0.274
ATTACAAG	0.0206
AAATATGT	0.277
CTTAGAGC	-0.0659
ATAAGCAT	0.0827
CACATGTA	0.109
AGGTCCCG	-0.0309
ATGTGCCC	-0.071
GGGACGAA	-0.108
CTTGCAAA	0.105
ACTGACAT	-0.0482
CTAATCGA	0.315
GACCTCCC	-0.247
ATATTACA	0.347
CAGCGGGC	0.00044

Sequence	PBM E-score
GTTGGAAA	-0.0664
CATTATAA	0.104
CATCGATG	0.169
GGGCATTA	-0.152
AAAAATTA	0.254
AATTATCA	0.266
AACGCGAG	0.115
TGCGGCCA	-0.03
CATAGAGC	-0.22
GGTTGGTA	0.101
ACGGCGCG	0.322
CGGTTGGC	0.0738
CTAAATTA	0.2
ATTGCTAA	0.256
CCATCCAG	-0.0345
ATATTTAA	0.272
AACCTTGA	0.0727
AAGCGCGC	0.276
ATCTTACC	0.0255
ATATAATG	0.0839
CGACGTTC	-0.265
GCCTTCAA	0.0307
CAGAGACG	0.0945
CAGCGCTG	0.263
GCTAATCA	0.215

Sequence	PBM E-score
ATTATATC	0.0433
TATATATA	0.377
CACAATTA	0.00794
ATGAATAG	0.0469
GACAGATA	0.0715
ACTAATAG	0.325
AGACGCCT	-0.1
GCAAGGCC	0.0338
TAGTAAGA	0.265
AATTCCAT	0.0643
CATTAATA	0.297
TATCTTCA	-0.0564
AATATTAT	0.194
TAATTTGA	0.106
ACTAGAGA	-0.224
TCGCGCGA	0.308
GATAATAA	0.0805
CATTAGTA	0.304
AACGTAAT	0.261
GTCTACAC	0.0321
GTAAATTA	-0.053
ACTTATAT	0.202
AGTTTGTG	-0.0199
AGTCGCGA	0.285
GAGCTAGA	-0.178

Sequence	PBM E-score
GTCGATTA	0.115
GCTGACCA	0.252
AACAGGGC	0.0552
ACTGCTTA	0.132
CGCTATGA	0.119
CTTGGTAA	0.0981
ATTGATTG	0.133
GAAAATTA	0.13
AAGACAAC	0.336
GTTAGTAA	0.422
ACAGAAAG	-0.0964
ATTCTCCC	0.115
GGATTACA	0.0354
GTTCGAAA	0.241
GATATGGA	0.266
ACACAAAA	0.0974
CCGAAATA	0.253
AACTAAAG	0.2
AGTACCTG	-0.0799
ATAAATTC	0.091
ATGAACTA	0.0699
AACGTAAC	-0.00693
CAACGTTC	-0.009
TCGCGAGA	0.165
CTAGCTAG	0.279

Sequence	PBM E-score
GCGCGTCA	0.0818
TAAGCACA	0.295
AGACGCAC	0.0398
TCATATAA	-0.00059
ATACTACA	0.264
AAGAACCA	-0.00253
AGTAGTGG	0.0582
CTAATCAC	0.326
GGACCACA	0.137
CCTAATAC	0.013
AAGAATGC	0.0333
CGTAATTA	0.249
ACACCCGA	0.134
CTAACGGA	0.294
AGGGATCG	-0.207
CACGATTA	0.162
AATATTCT	0.126
ACAATAGA	-0.144
CATCGCGA	0.25
ACGCGGCC	-0.0773
GGACATAA	0.102
AATAATCA	0.218
AAGAGCTG	0.0198
GAATCTGC	0.014
ACTACTAC	0.0727

Sequence	PBM E-score
ACGCCTCT	-0.183
ACTCGAGT	0.311
ATTTCTCA	0.0134
CACTAATC	0.262
TACCCAGA	0.109
AATAAAAG	0.0174
ACAAATAA	0.206
AGCGCTTC	0.122
AAACGAAC	0.0751
AACATTAA	0.127
TATATTAA	0.326
AATTATAC	0.172
CAACTGTG	-0.031
CAATACTA	0.0552
ACCCTAAG	-0.101
GCCCTCCC	-0.19
ATTTGTAA	0.411
AATGGCCC	-0.158
CCCTGTGA	-0.161
AACACGTG	0.217
TCACAGGA	-0.0436
TGTAGTAA	0.145
ACCAGGCA	-0.169
CACAGTAG	-0.0343
CCAGGCGC	-0.0648

Sequence	PBM E-score
ATGTCAGC	0.315
AAGCGCGG	-0.0419
GAAGAACA	0.121
GTTATTGA	0.159
ACGCTGTC	-0.187
AAGCGCTT	0.421
AAAATTAT	0.285
TTACCTAA	0.334
CGAATAGC	0.0486
ATGAACGA	0.111
CGATCACG	0.273
CCAATTGA	0.0388
TCGGTACA	-0.0456
ATGGGGGC	-0.349
ATTTAGTC	0.18
AATCGGAG	0.0523
ACGAAAAA	-0.045
ATTCGTTA	0.158
CTTAACTC	0.0365
ATTGCGCC	-0.061
CATCCGTC	-0.00289
AAACACCA	-0.00879
CCAGGACA	0.0769
AACGGGAC	-0.148
ATTTTGTC	0.121

Sequence	PBM E-score
CGAACTGA	-0.17
CCTGATTC	0.0985
GTTAGTCA	0.266
ATGTCGAC	0.276
ACGTGGAG	-0.0145
ACGCGTAA	0.176
AACTAATG	0.283
AAGGTTGC	-0.00934
ACGATTGC	0.213
GGTGCAGA	-0.217
ATGTAACG	0.257
TAATCGGA	0.152
CACAAGTA	-0.0393
AGCTTGAG	-0.123
CACAGGAC	-0.0449
ATACTACC	0.0181
CTTAACAC	0.127
CGCTGTAG	-0.0927
CTAAGCTA	0.135
ATTACAGA	0.152
GTTAGTGA	-0.0153
CCCGCCGG	-0.00326
AGCGCGTA	0.284
GACTAAGA	0.0179
TAATGATA	0.251

Sequence	PBM E-score
ACATTGTG	-0.0593
CGCAGACA	0.122
GTTCGTAA	0.119
ATCACCAC	0.245
TATTAGAA	0.24
CCAGCTGA	0.155
AGAGACCT	-0.104
AAAGCCTC	-0.186
GAAATCGA	0.0829
GTGCATCA	0.128
GTATTTAA	0.0263
GTTACATA	0.253
GCGATCGA	0.248
CCGTCTAG	-0.128
ACCTAATA	0.137
ATTTGATG	0.148
AGTATCTC	0.178
AAACTCAG	-0.00451
ATTAGGGC	-0.0576
GGAAATTA	0.208
GTGCGCGA	-0.0729
CGAACTCC	0.0429
ACTAACAG	0.193
CAAATTTG	0.33
